HSV augment – increases HSV replication in cells. HSV replication augmentation in cells, fold increase. 220,000 compounds, 0.005% hits. AID 1956. maximum fold increase; in the data active = maximum fold increase above about 1.5; inconclusive = no clear call, values can overlap the other calls; tested in PC3 cells
PGE2 EP2 inh – blocks the human prostaglandin E2 receptor EP2 | P43116 | C6 glioma cells expressing human EP2, cAMP TR-FRET; cells stimulated with saturating PGE2 | inhibition, % at 25 µM | 260,000 compounds, 0.52% hits | AID 1422;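 active = percent inhibition above 40 after rounding to a whole number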;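 also: rat C6 glioma host cells with rolipram phosphodiesterase inhibitor present; the protocol text gives 20 µM as final concentration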
Target sequence (P43116 whole entry, looked up): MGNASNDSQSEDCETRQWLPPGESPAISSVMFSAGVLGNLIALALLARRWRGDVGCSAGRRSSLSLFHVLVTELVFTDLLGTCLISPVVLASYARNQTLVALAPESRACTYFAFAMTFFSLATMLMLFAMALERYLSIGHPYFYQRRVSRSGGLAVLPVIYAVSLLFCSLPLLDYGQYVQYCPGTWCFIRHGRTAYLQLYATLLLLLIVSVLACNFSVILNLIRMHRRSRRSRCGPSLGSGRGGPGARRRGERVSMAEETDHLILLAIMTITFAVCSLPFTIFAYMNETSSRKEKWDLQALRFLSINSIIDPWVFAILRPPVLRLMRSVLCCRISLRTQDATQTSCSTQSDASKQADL
Pf gametocyte – inhibitors of late stage P. falciparum gametocyte viability; 150,000 compounds, 0.065% hits; P. falciparum stage V gametocytes, ATP luminescence, 24 h; inhibition, % at 10.9 µM;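 active = inhibition above the mean plus 3 SD of compounds within the control limits, set per campaign, cut at about 38% in these data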
Furin inhibitor – human furin inhibition; purified furin, fluorogenic substrate cleavage; P09958; inhibition, % at 20 µM or 30 µM; AID 463115; 220,000 compounds, 0.061% hits; in the data active = inhibition above about 25%
EP2 mod – modulates human prostaglandin E2 receptor EP2 signaling; EP2-expressing cells, cAMP HTRF FRET, PGE2 co-stimulation; induction, % at 25 µM; 260,000 compounds, 0.83% hits;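 active = compounds whose cAMP rise, as percent of the full-agonist control response, exceeds 60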;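 also: rat C6 glioma line stably carrying human EP2 under a CMV promoter; the protocol text gives 20 µM as final concentration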
Of the large screens only hits and unclear results are named; the others gave an inactive call; ! = a repeat was not active. Only some compounds are listed: those with a hit (about 1.4% of all), similar ones and a draw of the others.

COc1ccccc1OCC(=O)NCc1nc(-c2ccccc2)no1	none
CCOc1ncccc1C(=O)Nc1nc(C(C)(C)C)cs1	EP2 mod 64
CCOC(=O)c1sc(-c2ccc(OC)cc2)cc1NC(C)=O	PGE2 EP2 inh 40.1
CCCCNc1nc(N)nc(-c2cc(Cl)ccc2O)n1	EP2 mod 64
CC(Cc1c[nH]c2ccccc12)NC(=O)C1CCCNC1=O (centres undefined)	none
CCOc1ncccc1C(=O)Nc1ncc(C)s1	none
C=CCn1cc(C(=O)NCCOC)c(=O)c2cc(S(=O)(=O)N(CC)CC)ccc21	none
COC(=O)c1sc2nc3c(c(-c4cccs4)c2c1N)CCCC3	EP2 mod 64
CCCCOC(=O)CNc1n[nH]c(=S)[nH]c1=O	PGE2 EP2 inh 113.7
CC1=C(CC[C@H](C)CO)O[C@@H]2C[C@@H]3[C@H]4CC[C@H]5C[C@@H](O)CC[C@]5(C)[C@@H]4CC(=O)[C@@]3(C)[C@H]12	PGE2 EP2 inh 65 (no result: HSV augment, Pf gametocyte, Furin inhibitor)
O=C(O)c1cccc(NC(=S)NC(=O)c2ccc(-c3ccc(Cl)cc3)o2)c1	EP2 mod 64
CN1CCN(CCCBr)CC1	PGE2 EP2 inh 41.0 (no result: HSV augment, Pf gametocyte, Furin inhibitor)
CC(C)(C)c1ccc(O)c(N)c1	none (no result: Pf gametocyte)
CCO[C@H]1OC(C(=O)O)=C[C@@H](C(C)(C)C)[C@@H]1CCCO	none (no result: Furin inhibitor, EP2 mod)
Cc1sc2ncnc(SCC(=O)Nc3ccccc3-c3ccccc3)c2c1C	EP2 mod 84 (no result: HSV augment, Pf gametocyte, Furin inhibitor)
CC(C)CNc1nc2c(c(=O)n(C)c(=O)n2C)n1Cc1cccc(Br)c1	EP2 mod 62
O=S(=O)(c1ccccc1)N1c2cc(Cl)ccc2Oc2nc3ccccc3nc21	EP2 mod 61
CCC(=O)N1CCN(c2ccc(NC(=O)c3ccc([N+](=O)[O-])o3)cc2)CC1	PGE2 EP2 inh 46
CCOC(=O)c1c(NC(=O)COC)sc2c1CCC2	EP2 mod 83.0 (no result: HSV augment, Pf gametocyte, Furin inhibitor)
Cc1cc(-c2ccc(Cl)cc2)c(C#N)c(N)n1	PGE2 EP2 inh 51
Cc1sc2ncn3c(SCC(=O)Nc4ccccc4-c4ccccc4)nnc3c2c1C	EP2 mod 67 (no result: HSV augment, Pf gametocyte, Furin inhibitor)
CC(C)C(c1nnnn1C1CCCC1)N1CCCc2ccccc21 (centres undefined)	none
CCOC(=O)c1c(-c2cccc([N+](=O)[O-])c2)csc1N	none
O=C1c2ccccc2C(O)(O)[C@@]1(O)[C@]1(O)C(=O)c2ccccc2C1(O)O	PGE2 EP2 inh 73 (no result: HSV augment, Pf gametocyte, Furin inhibitor)
Oc1nc(Nc2ccccc2)sc1/C=C1\C=Nc2ccccc21	PGE2 EP2 inh 72
CC(C)=CCc1c(O)cc2oc3c(CC=C(C)C)c(O)c(O)c(CC=C(C)C)c3c(=O)c2c1O	none (no result: Pf gametocyte)
Cn1cnnc1Sc1ccc(C(=O)OCC(=O)Nc2cc(Cl)cc(Cl)c2)cc1[N+](=O)[O-]	none (no result: Pf gametocyte)
CN(C)S(=O)(=O)c1ccc(-c2csc(N/N=C/c3ccc(O)cc3)n2)cc1	PGE2 EP2 inh 104
COC(=O)c1c(NC(=O)c2ccco2)sc2c1CCC2	none (no result: Pf gametocyte)
CC(=O)c1sc(C(=O)O)c(-c2ccco2)c1-c1ccco1	PGE2 EP2 inh 43
Cc1nn(-c2ccc(S(=O)(=O)O)cc2)c(O)c1N=Nc1ccc(-c2ccc(N=Nc3ccc4c(S(=O)(=O)O)cc(S(=O)(=O)O)c(N)c4c3O)c(O)c2)cc1O.[Cu].[Cu]	PGE2 EP2 inh 54 (no result: HSV augment, Pf gametocyte, Furin inhibitor)
COc1ccc(CC(=O)NNC(=S)Nc2ccccc2)cc1Br	none
Cc1ccc(NC(=S)Nc2ccc3[nH]c(=O)[nH]c3c2)cc1C	none
Cc1csc(N/N=C/c2ccc([N+](=O)[O-])cc2)n1	none (no result: HSV augment, PGE2 EP2 inh, Furin inhibitor, EP2 mod)
O=C(N/N=C/c1ccc(O)c(O)c1)c1ccc(CSc2cccc3cccnc23)cc1	none
COc1ccc(OC)c(C(=O)CSc2nnc(-c3cccs3)n2C)c1	none (no result: Pf gametocyte)
O=C(NC(=S)Nc1ccc2c(c1)OCO2)c1ccccc1	none (no result: Pf gametocyte)
O=C(Nc1ccc2c(c1)Cc1ccccc1-2)[C@@H]1[C@H](C(=O)O)[C@]2(Cl)C(Cl)=C(Cl)[C@@]1(Cl)C2(Cl)Cl	PGE2 EP2 inh 42 (no result: HSV augment, Pf gametocyte, Furin inhibitor)
O=C(CCCN1C(=O)/C(=C/c2ccccc2)SC1=S)Nc1cccc(O)c1	PGE2 EP2 inh 70
COC(=O)c1ccc(CCc2cc(O)ccc2O)cc1	PGE2 EP2 inh 47 (no result: HSV augment, Pf gametocyte, Furin inhibitor)
Cc1ccc(C2C(C#N)=C(N)Oc3n[nH]c(-c4cccs4)c32)s1 (centres undefined)	PGE2 EP2 inh 43.5! (no result: Pf gametocyte)
CO[C@H]1C=CO[C@@]2(C)Oc3c(C)c(O)c4c(O)c(c(C=NN5CCN(C)CC5)c(O)c4c3C2=O)NC(=O)C(C)=CC=C[C@H](C)[C@H](O)[C@@H](C)[C@@H](O)[C@@H](C)[C@H](OC(C)=O)[C@@H]1C	none (no result: Pf gametocyte)
Cn1ccnc1C(NC(=O)C1CCCC1)c1ccc(F)c(F)c1 (centres undefined)	none (no result: HSV augment, PGE2 EP2 inh, Pf gametocyte, Furin inhibitor)

High-throughput results (PubChem BioAssay)
